In PubChem BioAssay AID1347075 (National Center for Advancing Translational Sciences (NCATS), 2019):
About 5,500 (1.4%) of roughly 400,000 compounds were called active. Inconclusive results (about 9%) are left out. The call rests on the fitted dose curve; in most records, active means well fitted cell-killing curve with a large enough effect; inconclusive means small, poorly fitted or top-dose-only effect, or effect the other way; inactive means flat fitted curve, though single readings scatter. The entries come from a sample that favours actives as a whole.

Assay: qHTS assay for MDR1-selective chemotherapeutics: Primary screen using the parental adenocarcinoma cell KB-3-1; further: nearly all actives have a fitted effect of over 60% in size
Conditions: KB-3-1 viability, CellTiter-Glo ATP luminescence, 72 h; series mostly up to 46.1 µM; activity change, negative = cytotoxic: at the top concentration
In short: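 72 h, 37 °C compound treatment of KB-3-1 parental cells; CellTiter-Glo added, 10 min, luminescence read. Data corrected against DMSO-only plates and normalized before curve fitting.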
On the % scale 0 is the no-effect control and ±100 the full control effect; potency means the concentration at half of the fitted maximal effect.

**Q.** For `CC(=O)c1c(C)oc2ccc(NS(=O)(=O)c3ccccc3)cc12`, which “activity change, negative = cytotoxic” value is on record?
**A.** The value was -0.879% (inactive).

**Q.** With `C/C(CC(=O)NCc1ccc(Cl)cc1)=N\NC(=O)COc1ccc(C)cc1Br` as the molecule, how does the Potency read?
**A.** Its Potency is 5.17 µM (active).

**Q.** With `CCOc1ccc(C(=O)c2cn(Cc3ccc(F)cc3)c3ccc(F)cc3c2=O)cc1` as the molecule, how does the “activity change, negative = cytotoxic” value read?
**A.** The value was 10.5% (inactive).

**Q.** With `COc1ccccc1N1CCN(C(=O)C2CCN(S(=O)(=O)c3c(C)noc3/C=C/c3ccc(C)cc3)CC2)CC1` as the molecule, how does the “activity change, negative = cytotoxic” value read?
**A.** The value was -0.427% (inactive).

**Q.** Which “activity change, negative = cytotoxic” value does the source give for `CCOC(=O)c1ccc(N2C(=O)c3n[nH]c(C)c3C2c2ccc(O)c(OC)c2)cc1` (stereo unspecified) here?
**A.** The value was 1.28% (inactive).

**Q.** For `Cc1ccccc1CCNC(=O)C1CCN(c2nc3ccccc3nc2C(F)(F)F)CC1`, which “activity change, negative = cytotoxic” value is on record?
**A.** The value was -10.5% (inactive).

**Q.** Which “activity change, negative = cytotoxic” value does the source give for `Cc1cc(C)cc(NC(=O)Cn2c(=O)c3ccccc3n3nncc23)c1` here?
**A.** Its value is 20.8% (inactive).

**Q.** For `CCOC(=O)c1c(C)[nH]c(C)c1C(=O)COC(=O)/C=C/c1cccc([N+](=O)[O-])c1`, which “activity change, negative = cytotoxic” value is on record?
**A.** Its value is 3.02% (inactive).

**Q.** Which “activity change, negative = cytotoxic” value does the source give for `Cc1cccn2c(=O)c3cc(C(=O)NC(C)c4ccccc4)c(=N)n(CCCO)c3nc12` (stereo unspecified) here?
**A.** The value was -1.69% (inactive).

**Q.** With `COC(=O)c1ccc(S(=O)(=O)N2CCc3ccccc3C2)cc1` as the molecule, how does the “activity change, negative = cytotoxic” value read?
**A.** Its value is 2.98% (inactive).

**Q.** Which “activity change, negative = cytotoxic” value does the source give for `COc1ccccc1CNC(=O)CCCCn1c(=O)c2ccccc2n(CC(=O)Nc2cc(Cl)ccc2C)c1=O` here?
**A.** Its value is 7.54% (inactive).

**Q.** With `CSc1cccc(NC(=O)CSc2ccccc2)c1` as the molecule, how does the “activity change, negative = cytotoxic” value read?
**A.** The value was -0.187% (inactive).

**Q.** For `COc1ccc(CCNC(=O)COC(=O)c2cc(=O)c3ccccc3o2)cc1`, which “activity change, negative = cytotoxic” value is on record?
**A.** The value was -1.64% (inactive).

**Q.** With `N#Cc1ccc(OCC(=O)Nc2nc(-c3ccccn3)cs2)cc1` as the molecule, how does the Potency read?
**A.** The Potency was 16.4 µM (active).

**Q.** With `Cc1ccccc1NC(=O)Cn1cc(C(=O)c2cccs2)c2ccccc21` as the molecule, how does the “activity change, negative = cytotoxic” value read?
**A.** The value was -2.3% (inactive).

**Q.** With `O=C(Oc1ccc(-c2nc(-c3ccccn3)no2)cc1)c1ccccc1` as the molecule, how does the Potency read?
**A.** Its Potency is 7.31 µM (active).

**Q.** For `COc1ccc(CN2CCc3nc(Nc4ccccc4)ncc3C2)c(OC)c1OC`, which “activity change, negative = cytotoxic” value is on record?
**A.** The value was -1.65% (inactive).

**Q.** For `CCOC(=O)CN1C(C(=O)c2ccccc2)=C(OC(=O)C(C)(C)C)c2ccccc2S1(=O)=O`, which “activity change, negative = cytotoxic” value is on record?
**A.** Its value is 5.45% (inactive).

**Q.** For `O=S(=O)(Cc1ccc(Cl)cc1Cl)c1ccc(Cl)cc1`, which Potency is on record?
**A.** Its Potency is 1.64 µM (active).

**Q.** For `O=C(Nc1ccc2nc(SCC(=O)N3CCc4ccccc43)sc2c1)c1ccccc1F`, which “activity change, negative = cytotoxic” value is on record?
**A.** The value was 9.11% (inactive).

**Q.** With `CC1CN(C(=O)N2CCC(C(=O)NCc3cccs3)CC2)c2ccccc2O1` (stereo unspecified) as the molecule, how does the “activity change, negative = cytotoxic” value read?
**A.** Its value is 0.156% (inactive).

**Q.** For `CN(C)S(=O)(=O)c1ccc(C(=O)N(Cc2cccnc2)c2nc3c(F)cc(F)cc3s2)cc1`, which “activity change, negative = cytotoxic” value is on record?
**A.** Its value is 10.1% (inactive).

**Q.** With `COc1ccc(-c2noc(CCC(=O)N(C)c3ccccc3C)n2)cc1` as the molecule, how does the “activity change, negative = cytotoxic” value read?
**A.** The value was 4.45% (inactive).

**Q.** For `CN(C(=O)c1cccc(OC2CCN(S(=O)(=O)N(C)C)CC2)c1)C1CCOC1` (stereo unspecified), which “activity change, negative = cytotoxic” value is on record?
**A.** Its value is 8.45% (inactive).

**Q.** Which “activity change, negative = cytotoxic” value does the source give for `CCOC(=O)c1ccc(NC(=O)Cn2c(=O)cc(C)c3c(C)nn(-c4cccc(F)c4)c32)cc1` here?
**A.** The value was 0.642% (inactive).

**Q.** For `O=C(CSc1oc(-c2ccccc2)nc1S(=O)(=O)c1ccc(Br)cc1)NC1CCCCC1`, which “activity change, negative = cytotoxic” value is on record?
**A.** Its value is 4.96% (inactive).

**Q.** Which “activity change, negative = cytotoxic” value does the source give for `COc1ccc(-c2nc3c(s2)CCc2onc(-c4ccc(Br)cc4)c2-3)cc1` here?
**A.** The value was 0% (inactive).

**Q.** For `O=C(COc1ccccc1C(=O)Nc1ccccc1)Nc1cccc(F)c1`, which “activity change, negative = cytotoxic” value is on record?
**A.** Its value is 1.45% (inactive).

**Q.** With `O=C1CC(c2nnc(Cc3ccc(Cl)cc3)o2)CN1c1ccccc1` (stereo unspecified) as the molecule, how does the “activity change, negative = cytotoxic” value read?
**A.** Its value is 0.612% (inactive).

**Q.** Which “activity change, negative = cytotoxic” value does the source give for `CCOc1ccc(NC(=O)Cn2c(C)ccc(C#N)c2=O)cc1` here?
**A.** Its value is -15.1% (inactive).

**Q.** With `O=C(CSCc1cccs1)N1CCCC1` as the molecule, how does the “activity change, negative = cytotoxic” value read?
**A.** Its value is -3.61% (inactive).

**Q.** With `CC(C)(C)c1cc(C(=O)NN)n(Cc2ccc(Cl)cc2Cl)n1` as the molecule, how does the “activity change, negative = cytotoxic” value read?
**A.** The value was 4.9% (inactive).

**Q.** With `CCCCOc1ccc(NC(=O)c2cc3c(n(-c4ccc(Cl)cc4)c2=O)CCCC3=O)cc1` as the molecule, how does the “activity change, negative = cytotoxic” value read?
**A.** Its value is -11.6% (inactive).

**Q.** With `O=C(CN1c2ccccc2S(=O)(=O)c2ccccc21)Nc1cccc(C(F)(F)F)c1` as the molecule, how does the “activity change, negative = cytotoxic” value read?
**A.** The value was -4.61% (inactive).

**Q.** With `COc1cccc2c1C(=O)c1c(O)c3c(c(O)c1C2=O)CC(O)(C(C)=NNC(=O)c1ccc(Cl)c(Cl)c1)CC3OC1CC(N)C(O)C(C)O1` (stereo unspecified) as the molecule, how does the Potency read?
**A.** The Potency was 2.06 µM (active).

**Q.** With `COc1ccccc1N1CCN(C(=O)c2cn(-c3ccccc3)nc2-c2cccnc2)CC1` as the molecule, how does the “activity change, negative = cytotoxic” value read?
**A.** Its value is -3.96% (inactive).

**Q.** With `c1ccc(Cc2cc[n+](Cc3ccccc3)cc2)cc1` as the molecule, how does the Potency read?
**A.** The Potency was 18.4 µM (active).

**Q.** For `Cc1ccccc1-c1cc(C(=O)NCc2cccs2)n(CC2CC(c3cccnc3)=NO2)n1` (stereo unspecified), which Potency is on record?
**A.** Its Potency is 18.4 µM (active).

**Q.** Which “activity change, negative = cytotoxic” value does the source give for `CCCn1nnc2sc3c(c2c1=O)CCC(C)C3` (stereo unspecified) here?
**A.** The value was -4.79% (inactive).

**Q.** With `COc1ccccc1NC1=NC(c2ccc(Cl)cc2)N=C(N)N1` (stereo unspecified) as the molecule, how does the Potency read?
**A.** The Potency was 3.66 µM (active).

**Q.** Which “activity change, negative = cytotoxic” value does the source give for `CN(C)c1cccc2ccccc12` here?
**A.** Its value is 21.8% (inactive).

**Q.** Which “activity change, negative = cytotoxic” value does the source give for `CCOc1cc(C2C(C(=O)OC)=C(C)NC3=C2C(=O)c2ccccc23)ccc1O` (stereo unspecified) here?
**A.** The value was 13.2% (inactive).

**Q.** With `CN(C)S(=O)(=O)N1CCC(Oc2cccc(C(=O)NCCCC3CCCC3)c2)CC1` as the molecule, how does the Potency read?
**A.** Its Potency is 14.6 µM (active).

**Q.** For `COc1cccc(-c2nnc(SCCOc3ccc4c(C)cc(=O)oc4c3)o2)c1`, which “activity change, negative = cytotoxic” value is on record?
**A.** Its value is 6.22% (inactive).

**Q.** For `CC(=O)c1c(C)[nH]c(C(=O)COC(=O)CCOc2ccc(C)cc2)c1C`, which “activity change, negative = cytotoxic” value is on record?
**A.** Its value is -18.7% (inactive).

**Q.** Which “activity change, negative = cytotoxic” value does the source give for `COc1ccc(Cl)cc1NC(=O)CSc1nc(-c2cccs2)cc(C(F)(F)F)n1` here?
**A.** The value was -13.2% (inactive).

**Q.** With `O=S(=O)(c1ccc(Br)cc1)c1nnn2c1nc(N1CCOCC1)c1sccc12` as the molecule, how does the “activity change, negative = cytotoxic” value read?
**A.** Its value is -10.3% (inactive).

**Q.** With `O=C(CCC1N=C2c3ccccc3N=C(SCc3ccccc3F)N2C1=O)NCCc1ccccc1` (stereo unspecified) as the molecule, how does the “activity change, negative = cytotoxic” value read?
**A.** Its value is -0.17% (inactive).

**Q.** With `Cc1cc2n(n1)C(c1cc(C(C)(C)C)c(O)cc1O)Nc1ccccc1-2` (stereo unspecified) as the molecule, how does the “activity change, negative = cytotoxic” value read?
**A.** Its value is 0% (inactive).

**Q.** With `Cc1csc(NCC(=O)c2c[nH]c3ccccc23)n1` as the molecule, how does the “activity change, negative = cytotoxic” value read?
**A.** Its value is -70.7% (inactive).

**Q.** Which “activity change, negative = cytotoxic” value does the source give for `O=C(CO/N=C/c1ccccc1O)NNC(=O)c1ccccc1Cl` here?
**A.** Its value is -2.68% (inactive).

**Q.** With `Cc1ccc(S(=O)(=O)N2CCN(c3nc(-n4cnc5ccccc54)nc4ccccc34)CC2)cc1` as the molecule, how does the “activity change, negative = cytotoxic” value read?
**A.** The value was 17.8% (inactive).

**Q.** For `CN(C)c1ccc(/C=C2\C=Cc3ccccc32)cc1Br`, which “activity change, negative = cytotoxic” value is on record?
**A.** Its value is 11% (inactive).

**Q.** Which “activity change, negative = cytotoxic” value does the source give for `CCOC(=O)c1nnn(CC(=O)NC(=O)Nc2ccccc2F)c1C(=O)OCC` here?
**A.** Its value is 18.1% (inactive).

**Q.** With `Cc1ccc(C)c(S(=O)(=O)N2CCN(c3ncnc4sccc34)CC2)c1` as the molecule, how does the Potency read?
**A.** The Potency was 9.2 µM (active).

**Q.** Which “activity change, negative = cytotoxic” value does the source give for `COc1ccc(Cn2c(=O)oc3ccccc32)cc1` here?
**A.** Its value is -5.14% (inactive).

**Q.** With `O=C1C=C(c2cc(C(F)(F)F)cc(C(F)(F)F)c2)C[C@@H](c2ccc3c(c2)OCO3)C1` as the molecule, how does the “activity change, negative = cytotoxic” value read?
**A.** Its value is -26.9% (inactive).

**Q.** For `O=C(/C=C/c1ccccc1)N1CCN(Cc2cc(=O)n3nc(-c4ccccc4F)sc3n2)CC1`, which “activity change, negative = cytotoxic” value is on record?
**A.** Its value is -7.72% (inactive).

**Q.** Which “activity change, negative = cytotoxic” value does the source give for `CC(=O)c1cc(-c2ccccc2)[nH]c1N1CCCC1` here?
**A.** Its value is 0% (inactive).

**Q.** Which “activity change, negative = cytotoxic” value does the source give for `COc1ccc(NC(=O)Cn2c(=O)n(Cc3ccc(C(=O)NCc4ccccc4Cl)cc3)c(=O)c3ccccc32)cc1` here?
**A.** The value was 4.15% (inactive).

**Q.** For `COc1cc(NC(=O)c2cc(C3CC3)nc3c2c(C)nn3-c2ccccc2)cc(OC)c1`, which “activity change, negative = cytotoxic” value is on record?
**A.** The value was 2.42% (inactive).
